Data on 13 molecules can be found in PubChem BioAssay AID1224860 (National Center for Advancing Translational Sciences (NCATS), 2016).

Results filed as inconclusive are left out. Where a call stands in place of a potency, no number is given. Activity calls are given as the source filed them. Calls follow the shape of the dose curve; as a rule, active = well fitted cell-killing curve with a large enough effect; inconclusive = small, poorly fitted or top-dose-only effect; inactive = flat fitted curve, though single readings scatter.

A short description of this test: Compound cytotoxicity measured by an ATP content assay as a counter-screen for lead compounds in human iPSC derived neural progenitor cells (hNPCs). Conditions: human iPSC-derived NPC viability, ATP luminescence; series mostly up to 46.1 µM. As to the method: National Center for Advancing Translational Sciences [NCATS] Johns Hopkins University School of Medicine Florida State University Assay Overview: Many compounds can cause cytotoxicity at high compound concentrations. […] The compound cytotoxicity may also cause side effects or toxicity in human. Thus, the compound cytotoxicity needs to be measured in each cell type and each compound incubation time - same as these in the compound screening assay. The compound cytotoxicity can be measured by cell viability assays such as the ATP content assay. We use an ATP content assay kit for cell viability measurement. It measures ATP content (level) in human iPSC derived neural progenitor cells (hNPCs) using a luminescence readout that is proportional to viable cell numbers. Decrease in the luminescence signal after the compound treatment indicates reduced cell viability and cell death caused by compound treatment.
Assay Protocol Summary: The medium for hNPCs consists of DMEM/F12, N2 supplement (ThermoFisher, Cat.# 17502048), NEAA (ThermoFisher, Cat. # 11140050), 2 ug/ml heparin, 2 uM cyclopamine, and B27 (ThermoFisher, Cat. # 17504044). The ATP content assay kit (PerkinElmer, Cat.# 6016731) was used to determine cell viability. The reagent was reconstituted and prepared as described by the manufacturer. Cells were seeded in 384- or 1536-well assay plates and cultured at 37 C with 5% CO2 for 16 to 20 hours. The typical cell seeding density in the 1536-well plate assay is 350 cells/well in 3 ul medium for hNPCs in the tissue cultured treated/PDL coated plates. Compounds were added to cells and incubated for a specific time such as 6, 24, or 72 hours before addition of the reagent mixture of the ATP content assay kit at 1:1 ratio. After incubation at room temperature for 10 minutes, the luminescence intensity in assay plates was measured using a ViewLux plate reader (PerkinElmer). […] The percentage inhibitions of the decreased cell viability by small molecules were then calculated that indicate compound cytotoxicity.
A general note: The purpose of a counterscreen is to sort out artefacts and off-target activity.
On to `O=C1CCC[C@@H]2[C@H]3CCCN4CCC[C@@H](CN12)[C@@H]34`, for which the Potency entry was “inactive”.

For `O=C1C=CC[C@@H]2[C@H]3CCCN4CCC[C@@H](CN12)[C@@H]34`, the Potency entry was “inactive”. The result for `COP(=S)(OC)SCN1C(=O)c2ccccc2C1=O` reads “inactive”; that for `Cc1ccc([N+](=O)[O-])[c]2c1[O][Hg]2`, 869 nM (active). The result for `O=c1c2ccccc2[se]n1-c1ccccc1` reads 12300 nM (active); that for `CC(C)[C@H]1C(=O)N[C@H](CO)Cc2c[nH]c3cccc(c23)N1C`, “inactive”.

For the molecule `CC(C)[N+](C)(CCC(C(N)=O)(c1ccccc1)c1ccccc1)C(C)C`, the Potency result was “inactive”. The result for `CC(C)N[C@@H]1CCn2c(=O)[nH]c3cccc(c32)[C@@H]1O` reads “inactive”; that for `COC1(CS(=O)c2ccccc2)CCN(CCc2c[nH]c3ccc(F)cc23)CC1` (stereo not drawn), “inactive”. The result for `Oc1ccc([C@H]2CNCc3c2ccc(O)c3O)cc1O` reads “inactive”; that for `CN1CC[C@@]2(C)c3cc(OC(=O)Nc4ccccc4)ccc3N(C)[C@@H]12`, “inactive”. The entry for `CC(O)CN1CCN(CC(=O)[O-])CCN(CC(=O)[O-])CCN(CC(=O)[O-])CC1.[Gd+3]` (stereo not drawn) is “inactive”; for `S=C(SSC(=S)N1CCCCC1)N1CCCCC1` it is 245 nM (active).
